“And” between values parts separate entries of the source, which are not always exact repeats. Equal values may be shown once. Screen size: about 5,500 compounds; about 2,000 (36%) were called active. About 18% were inconclusive and are not listed. This is one part of the list. A number with no mark means an inactive call. Rule as the data show it: active = normalized growth mostly below about 0.91 (no sharp cut-off); inconclusive = no clear call, values can overlap the other calls; inactive = mostly above about 0.92.
Assay: chemical genetic growth profiling, strain panel (AID 1159580);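 also: tested at 20 µM; growth read once vehicle control cultures reached saturation at 30 °C; 1 = growth at the plate median or of vehicle wells; lower values mean less growth of the strain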
Settings: S. cerevisiae deletion strains, growth OD

## O=C1c2ccccc2C(=O)c2c1ccc(O)c2O
Locus YAL021C, strain ccr4, active compounds read low
  normalized growth: 0.213 (active)
Locus YAL026C, strain drs2, active compounds read low
  normalized growth: 0.273 (active)
Locus YAL030W, strain snc1, active compounds read low
  normalized growth: 0.578 (active)
Locus YBL061C, strain skt5, active compounds read low
  normalized growth: 0.44 (active)
Locus YBR009C, strain hhf1, active compounds read low
  normalized growth: 0.532 (active)
Locus YBR021W, strain FUR4, active compounds read low
  normalized growth: 0.671 (active)
Locus YBR023C, strain chs3, active compounds read low
  normalized growth: 0.38 (active)
Locus YBR171W, strain sec66, active compounds read low
  normalized growth: 0.681 (active)
Locus YBR229C, strain ROT2, active compounds read low
  normalized growth: 0.399 (active)
Locus YBR231C, strain swc5, active compounds read low
  normalized growth: 0.3 (active)
Locus YBR279W, strain paf1, active compounds read low
  normalized growth: 0.512 (active)
Locus YCL011C, strain gbp2, active compounds read low
  normalized growth: 0.501 (active)
Locus YCL016C, strain dcc1, active compounds read low
  normalized growth: 0.564 (active)
Locus YCL029C, strain bik1, active compounds read low
  normalized growth: 0.342 (active)
Locus YCL061C, strain MRC1, active compounds read low
  normalized growth: 0.608 (active)
Locus YCL069W, strain vba3, active compounds read low
  normalized growth: 0.52 (active)
Locus YCR088W, strain abp1, active compounds read low
  normalized growth: 0.679 (active)
Locus YDL005C, strain med2, active compounds read low
  normalized growth: 0.663 (active)
Locus YDL035C, strain GPR1, active compounds read low
  normalized growth: 0.231 (active)
Locus YDL040C, strain nat1, active compounds read low
  normalized growth: 0.703 (active)
Locus YDL074C, strain BRE1, active compounds read low
  normalized growth: 0.178 (active)
Locus YDL101C, strain DUN1, active compounds read low
  normalized growth: 0.235 (active)
Locus YDL185W, strain tfp1, active compounds read low
  normalized growth: 0.816 (active)
Locus YDL192W, strain arf1, active compounds read low
  normalized growth: 0.301 (active)
Locus YDR001C, strain nth1, active compounds read low
  normalized growth: 0.722 (active)
Locus YDR069C, strain doa4, active compounds read low
  normalized growth: 0.401 (active)
Locus YDR101C, strain arx1, active compounds read low
  normalized growth: 0.549 (active)
Locus YDR137W, strain rgp1, active compounds read low
  normalized growth: 0.261 (active)
Locus YDR159W, strain sac3, active compounds read low
  normalized growth: 0.722 (active)
Locus YDR162C, strain NBP2, active compounds read low
  normalized growth: 0.0628 (active)
Locus YDR195W, strain ref2
  normalized growth: 0.892
Locus YDR297W, strain sur2, active compounds read low
  normalized growth: 0.559 (active)
Locus YDR318W, strain mcm21, active compounds read low
  normalized growth: 0.34 (active)
Locus YDR334W, strain swr1, active compounds read low
  normalized growth: 0.298 (active)
Locus YDR335W, strain msn5, active compounds read low
  normalized growth: 0.56 (active)
Locus YDR388W, active compounds read low
  normalized growth: 0.149 (active)
Locus YDR392W, strain spt3, active compounds read low
  normalized growth: 0.321 (active)
Locus YDR502C, strain sam2, active compounds read low
  normalized growth: 0.391 (active)
Locus YEL003W, strain gim4, active compounds read low
  normalized growth: 0.504 (active)
Locus YEL037C, strain rad23, active compounds read low
  normalized growth: 0.552 (active)
Locus YEL061C, strain CIN8 (second series), active compounds read low
  normalized growth: 0.694 (active)
Locus YEL061C, strain CIN8, active compounds read low
  normalized growth: 0.39 (active)
Locus YER015W, strain faa2, active compounds read low
  normalized growth: 0.39 (active)
Locus YER016W, strain bim1, active compounds read low
  normalized growth: 0.675 (active)
Locus YER110C, active compounds read low
  normalized growth: 0.412 (active)
Locus YER111C, strain swi4, active compounds read low
  normalized growth: 0.566 (active)
Locus YER155C, strain BEM2 (second series), active compounds read low
  normalized growth: 0.441 (active)
Locus YER155C, strain BEM2, active compounds read low
  normalized growth: 0.276 (active)
Locus YER167W, strain BCK2, active compounds read low
  normalized growth: 0.245 (active)
Locus YFR010W, strain ubp6, active compounds read low
  normalized growth: 0.557 (active)
Locus YGL078C, strain dbp3, active compounds read low
  normalized growth: 0.872 (active)
Locus YGL086W, strain mad1, active compounds read low
  normalized growth: 0.291 (active)
Locus YGL167C, strain pmr1, active compounds read low
  normalized growth: 0.554 (active)
Locus YGL173C, strain kem1, active compounds read low
  normalized growth: 0.248 (active)
Locus YGL227W, strain vid30, active compounds read low
  normalized growth: 0.777 (active)
Locus YGL240W, strain doc1, active compounds read low
  normalized growth: 0.442 (active)
Locus YGL248W, strain PDE1, active compounds read low
  normalized growth: 0.21 (active)
Locus YGL253W, strain hxk2, active compounds read low
  normalized growth: 0.295 (active)
Locus YGR078C, strain PAC10, active compounds read low
  normalized growth: 0.182 (active)
Locus YGR135W, strain pre9, active compounds read low
  normalized growth: 0.394 (active)
Locus YGR252W, strain gcn5, active compounds read low
  normalized growth: 0.456 (active)
Locus YHR013C, strain ard1, active compounds read low
  normalized growth: 0.427 (active)
Locus YHR027C, strain rpn1, active compounds read low
  normalized growth: 0.349 (active)
Locus YHR030C, strain SLT2, active compounds read low
  normalized growth: 0.613 (active)
Locus YHR079C, strain IRE1 (second series), active compounds read low
  normalized growth: 0.434 (active)
Locus YHR079C, strain IRE1, active compounds read low
  normalized growth: 0.67 (active)
Locus YHR094C, strain hxt1, active compounds read low
  normalized growth: 0.417 (active)
Locus YHR129C, strain ARP1, active compounds read low
  normalized growth: 0.216 (active)
Locus YHR142W, strain chs7, active compounds read low
  normalized growth: 0.339 (active)
Locus YHR200W, strain rpn10, active compounds read low
  normalized growth: 0.488 (active)
Locus YIL066C, strain RNR3, active compounds read low
  normalized growth: 0.174 (active)
Locus YIL073C, strain SPO22, active compounds read low
  normalized growth: 0.221 (active)
Locus YIL125W, strain kgd1, active compounds read low
  normalized growth: 0.864 (active)
Locus YIR030C, strain dcg1, active compounds read low
  normalized growth: 0.466 (active)
Locus YJL092W, strain hpr5, active compounds read low
  normalized growth: 0.665 (active)
Locus YJL095W, strain BCK1 (second series), active compounds read low
  normalized growth: 0.22 (active)
Locus YJL095W, strain BCK1, active compounds read low
  normalized growth: 0.0992 (active) and 0.647 (active)
Locus YJL115W, strain asf1, active compounds read low
  normalized growth: 0.644 (active)
Locus YJL129C, strain trk1, active compounds read low
  normalized growth: 0.33 (active)
Locus YJL134W, strain LCB3, active compounds read low
  normalized growth: 0.309 (active)
Locus YJL154C, strain vps35, active compounds read low
  normalized growth: 0.718 (active)
Locus YJL164C, strain tpk1, active compounds read low
  normalized growth: 0.414 (active)
Locus YJL166W, strain qcr8, active compounds read low
  normalized growth: 0.446 (active)
Locus YJL168C, strain set2, active compounds read low
  normalized growth: 0.52 (active)
Locus YJL187C, strain SWE1 (second series), active compounds read low
  normalized growth: 0.192 (active)

From PubChem BioAssay AID1159580 (chemical genetic matrix, 2015)
